Data: PubChem BioAssay (EPA / NIEHS)
Inconclusive results are not listed. Calls of active or inactive are those of the source. Rule for the calls: active = hit-call score of the fitted dose curve at least 0.9, where 1 is the maximum; inconclusive = response in the unintended direction; inactive = score below 0.9.

target: Glucocorticoid receptor (Homo sapiens) (UniProt P04150); experiment: ATG_GR_TRANS: Attagene TRANS-FACTORIAL HepG2 Assay for human Glucocorticoid Receptor (GR) (AID 2282978); details: HepG2 Attagene TRANS GR reporter, mRNA transcription;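 note: activators score as hits since higher reporter transcript over DMSO is fitted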
Sequence (P04150 whole entry, looked up): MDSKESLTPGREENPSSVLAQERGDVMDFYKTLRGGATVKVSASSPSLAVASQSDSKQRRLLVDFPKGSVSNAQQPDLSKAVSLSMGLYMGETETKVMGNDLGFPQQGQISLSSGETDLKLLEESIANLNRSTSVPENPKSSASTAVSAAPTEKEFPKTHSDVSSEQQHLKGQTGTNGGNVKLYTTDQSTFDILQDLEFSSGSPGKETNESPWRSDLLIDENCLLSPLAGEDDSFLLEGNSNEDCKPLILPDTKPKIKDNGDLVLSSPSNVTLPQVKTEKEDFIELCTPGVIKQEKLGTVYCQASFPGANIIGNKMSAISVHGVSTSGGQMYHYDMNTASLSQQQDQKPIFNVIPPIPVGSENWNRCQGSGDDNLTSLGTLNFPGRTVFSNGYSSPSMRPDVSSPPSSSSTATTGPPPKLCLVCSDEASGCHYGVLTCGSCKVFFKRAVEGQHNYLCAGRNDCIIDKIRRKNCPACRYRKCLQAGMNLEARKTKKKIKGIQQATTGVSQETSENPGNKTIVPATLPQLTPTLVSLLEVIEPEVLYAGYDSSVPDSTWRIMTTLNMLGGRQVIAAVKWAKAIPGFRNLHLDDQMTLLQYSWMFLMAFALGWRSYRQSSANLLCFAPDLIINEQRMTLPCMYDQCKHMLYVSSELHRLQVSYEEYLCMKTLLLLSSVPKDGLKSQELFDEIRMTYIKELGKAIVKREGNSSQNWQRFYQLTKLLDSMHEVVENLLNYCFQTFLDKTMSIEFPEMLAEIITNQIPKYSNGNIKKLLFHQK
Protocol: ATG_TRANS is a cell-based, multiplexed-readout assay that uses HepG2, a human liver cell line, with measurements taken at 24 hours after chemical dosing in a 24-well plate.ATG_GR_TRANS is one of 30 assay component(s) measured or calculated from the ATG_TRANS assay. It is designed to make measurements of mRNA induction, a form of inducible reporter, as detected with fluorescence intensity signals by Reverse transcription polymerase chain reaction (RT-PCR) and Capillary electrophoresis technology.Data from the assay component ATG_GR_TRANS was analyzed into 1 assay endpoint. This assay endpoint, ATG_GR_TRANS, was analyzed in the positive analysis fitting direction relative to DMSO as the negative control and baseline of activity. Using a type of inducible reporter, measures of mRNA for gain-of-signal activity can be used to understand the reporter gene at the transcription factor-level as they relate to the gene NR3C1. Furthermore, this assay endpoint can be referred to as a primary readout, because this assay has produced multiple assay endpoints where this one serves a reporter gene function. To generalize the intended target to other relatable targets, this assay endpoint is annotated to the nuclear receptor intended target family, where the subfamily is steroidal.
Human liver HepG2 cells are transiently transfected with multiple reporter transcription units (MRTUs) in 6-well plates using FuGene 6 reagent (Roche; 3 ml FuGene/1 mg DNA). The MRTU constructs are regulated by a cis-regulating element (promoter). […] A major difference between the CIS and TRANS system is that in CIS activities of endogenous TFs are measured, whereas the TRANS assay evaluates changes in activities of exogenous, chimeric NR-Gal4 proteins. […] At the end of 24 hour incubation, total RNA was isolated using TriZol reagent (Invitrogen). The isolated RNA is then reverse-transcribed using oligo(dT) primer and Mo-MLV reverse transcriptase (Invitrogen) with DNAse I (Ambion) treatment for 30 min. The one-tenth of the produced cDNA was amplified by PCR using Taq DNA polymerase (Invitrogen) and two reporter sequence-specific primers. The PCR products were fluorescently labeled by primer extension with 6-arboxyfluorescein (6-FAM) 5'-labeled reporter sequence-specific primer (2 min at 95 C, 20 s at 68 C and 10 min at 72 C) and these products were digested with 5U of HpaI (New England Biolabs) for 2h at 37 C. The fragments were purified using Qiaquick PCR columns (Qiagen), analyzed on an ABI 3130xL genetic analyzer (Applied Biosystems) with peak positions identified by using a set of X-rhodamine (ROX)-labeled MapMarker1000 molecular weight standards (BioVentures). The raw capillary electrophoresis data was processed using Attagraph software (Attagene).

SMILES | outcome | AC50
CC(=O)OCC=C(C)C | inactive | 
CCCCCCCOC(=O)c1ccc(O)cc1 | inactive | 
Nc1ncnc2nc[nH]c12 | inactive | 
CCOC(=O)C1=NN(c2ccc(Cl)cc2Cl)C(C)(C(=O)OCC)C1 (stereo not given) | inactive | 
CC(C)c1cc(C(C)C)cc(C(C)C)c1 | inactive | 
O=C(Nc1ccccc1)c1cc(Cl)ccc1O | inactive | 
C=C(C)C(=O)OCCCCCCCCCCCC | inactive | 
O=C(OCc1ccccc1)c1ccc(O)cc1 | inactive | 
CCCCOC(=O)CCC(C)=O | inactive | 
C=CC(=O)OCCCCCCCCCC | inactive | 
CCOC(=O)CC(=O)c1ccccc1 | inactive | 
N#CC1(N)CCCCC1 | inactive | 
CCCCNC(=S)NCCCC | inactive | 
Cc1cccc(C(C)(C)C)c1O | inactive | 
CCCCCCCCCC(C)=O | inactive | 
CC(C)(C)NC(=O)[C@H]1CC[C@H]2[C@@H]3CC[C@H]4NC(=O)C=C[C@]4(C)[C@H]3CC[C@]12C | inactive | 
COCC(=O)O | inactive | 
CC(C)=CCl | inactive | 
CC1CC(=O)CC(C)(C)C1 (stereo not given) | inactive | 
Cc1c(Cl)cccc1Cl | inactive | 

SMILES | outcome | AC50
CCCCCCCCCCCCC | inactive | 
CCCC(CC)c1ccccc1 (stereo not given) | inactive | 
CC(C)[N+](C)(CCOC(=O)C1c2ccccc2Oc2ccccc21)C(C)C | inactive | 
CCOc1ccc(NC(N)=O)cc1 | inactive | 
CCCCCCCCCCCC(C)=O | inactive | 
Cc1c(C(=O)c2c[nH]n(C)c2=O)ccc(S(C)(=O)=O)c1C1=NOCC1 | inactive | 
CCCC(C)C(=O)OCC (stereo not given) | inactive | 
Nc1ccc(C(=O)OCCCOC(=O)c2ccc(N)cc2)cc1 | inactive | 
Fc1ccc(Br)cc1 | inactive | 
C=C[C@@]1(C)CC(=O)[C@]2(O)[C@@]3(C)[C@@H](O)CCC(C)(C)[C@@H]3[C@H](O)[C@H](OC(C)=O)[C@@]2(C)O1 |  | 42.5 µM (active)
O=C(Cl)c1ccc(C(=O)Cl)cc1 | inactive | 
CCCCC(CC)COC(=O)/C=C/c1ccc(OC)cc1 (stereo not given) | inactive | 
C=CCNCC=C | inactive | 
Cc1c[nH]c(=O)[nH]c1=O | inactive | 
CC(=O)c1ccc(S(=O)(=O)NC(=O)NC2CCCCC2)cc1 | inactive | 
CCCCC(C=O)CC (stereo not given) | inactive | 
CC(C)CCCCCOC(=O)CS | inactive | 
O=C1c2ccccc2C(=O)c2cc(S(=O)(=O)O)ccc21 | inactive | 
C[Si]1(C)O[Si](C)(C)O[Si](C)(C)O[Si](C)(C)O[Si](C)(C)O1 | inactive | 
C=Cc1cccc(C)c1 | inactive | 
